According to PubChem BioAssay AID652015 (National Center for Advancing Translational Sciences (NCATS), 2013):
Inconclusive results are not listed. Activity calls are given as the source filed them. Calls come from the whole dose curve; as a rule, active = well fitted inhibition curve with a large enough effect; inconclusive = small, poorly fitted or top-dose-only effect; inactive = no such curve, though single readings can be large or run the other way.

molecular target: Coelenterazine h 2-monooxygenase (Renilla reniformis) (UniProt P27652); assay: qHTS Assay for Inhibitors of Sea Pansy Luciferase from the GSK Published Protein Kinase Inhibitor Set; conditions: purified Renilla luciferase, luminescence; series mostly up to 57.5 µM
Outline: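 Purified R. reniformis luciferase (1 nM final) with 5 uM coelenterazine h in 50 mM Tris acetate pH 7.5, 100 uM NaCl, 0.01% Tween-20, 0.05% BSA. A titration, about 60 uM to 300 pM; luminescence read after about 2 min.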

Chain of Coelenterazine h 2-monooxygenase (Renilla reniformis) (P27652 whole entry, looked up): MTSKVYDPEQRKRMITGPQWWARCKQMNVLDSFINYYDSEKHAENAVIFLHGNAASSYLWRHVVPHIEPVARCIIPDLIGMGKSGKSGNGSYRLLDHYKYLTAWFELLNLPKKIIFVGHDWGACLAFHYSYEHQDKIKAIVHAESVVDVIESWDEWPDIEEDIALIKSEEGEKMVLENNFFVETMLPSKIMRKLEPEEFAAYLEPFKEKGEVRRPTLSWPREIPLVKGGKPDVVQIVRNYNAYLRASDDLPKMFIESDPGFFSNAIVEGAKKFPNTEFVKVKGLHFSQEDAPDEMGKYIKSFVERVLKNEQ

Potency, inactive:
CS(=O)(=O)CCNCc1cc(-c2cc3c(Nc4ccc(OCc5cccc(F)c5)c(Cl)c4)ncnc3s2)cs1
CS(=O)(=O)CCNCc1coc(-c2ccc3ncnc(Nc4ccc(OCc5ccccc5)cc4)c3c2)c1
CC(C)(C)c1ccc(Oc2nccc(-c3c(-c4ccc(F)cc4)ncn3C3CCNCC3)n2)cc1
NC(=O)c1sc(-n2cnc3ccc(C(F)(F)F)cc32)cc1OCc1ccccc1Br
CCCN(CCS(C)(=O)=O)Cc1ccc(-c2ccc3ncnc(Nc4ccc(OCc5cccc(F)c5)c(Cl)c4)c3c2)o1
COc1ccc(-c2oc3ncnc(N)c3c2-c2ccc(NC(=O)Nc3cc(C(F)(F)F)ccc3F)cc2)cc1
COc1cc2ncn(-c3cc(OCc4ccccc4C(F)(F)F)c(C(N)=O)s3)c2cc1OC
Fc1ccc(-c2ncn(C3CCNCC3)c2-c2ccnc(Oc3cccc(F)c3)n2)cc1
COc1ccc(Nc2ncc(-c3ccccc3)o2)cc1OC
CC(C)c1ccc(Nc2nccc(-c3cnn4ncccc34)n2)cc1
O=C(Nc1ccc(Oc2ccc3nc(NC(=O)c4ccccc4)[nH]c3c2)cc1)Nc1cc(C(F)(F)F)ccc1F
CN1CCN(C(=O)c2ccc(NC(=O)Nc3ccc(N(C)c4ccnc(Nc5ccc(CS(C)(=O)=O)cc5)n4)cc3)cc2)CC1
COc1cc(C=NNc2ncnc3c2cnn3C(C)C)ccc1O
CCn1c(-c2nonc2N)nc2ccc(F)cc21
CCS(=O)(=O)c1ccc(OC)c(Nc2ncc(-c3cccc(C(C)=O)c3)o2)c1
